# PINK1 modulator – PINK1 expression modulation | PINK1 immunofluorescence, high-content cytometry, 24 h | Potency, µM (doses to about 76.6 µM), without a hit: top-dose activation (PINK1 increase), usual class: activators | 410,000 compounds, 0.2% hits | AID 624263; active = well fitted activation curve with a large enough effect; inconclusive = small, poorly fitted or top-dose-only effect; cell line not stated here; note: potency is the fitted concentration of half-maximal effect; % of control where 0% means no effect; nearly all actives have a fitted effect of over 65% in size
#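 Measures PINK1 amount and localization on or inside mitochondria by immunofluorescence. Stable cells get compounds at 5 concentrations for 24 hours before fixation and staining; CCCP controls included.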
# BRCA1 expr act – increases BRCA1 expression. MCF7-BRCA1-FFLuc reporter, luminescence, 48 h; response scale: scaled: vehicle 0%, 10 µM genistein 100%. Potency, µM (series often up to 46.1 µM), for inactives: top-dose activation, most hits filed as activators. 380,000 compounds, 1.1% hits. AID 624202; note: potency is the fitted concentration of half-maximal effect; nearly all actives have a fitted effect of over 80% in size
#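 Cells: MCF7-BRCA1-FFLuc, 2000/well. Exposure: 48 h, 37 °C, 5% CO2. Read: luminescence, 15 min post-substrate. Controls: genistein 10 microM (maximal activation), DMSO (neutral).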
# TCR activator – activates T cell receptor signaling; primary human leukocytes, anti-CD3, IL-2 HTRF, 48 h; Potency, µM (doses to about 9.22 µM), inactives show top-dose activation of IL-2 secretion, usual class: activators; 330,000 tested, under 10 active; note: % of control where 0% means no effect
#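 Readout: HTRF IL-2, Eu-cryptate/d2 antibody pair, 320nm excitation, 665nm emission. Stimulus: a-CD3 beads, no co-stimulation. Cells: primary human leukocytes. Exposure: 48 hr with compound.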
# pAkt inh – Akt phosphorylation inhibition; Neuro2A IGF-stimulated pAkt S473 HTRF, 20 min; hits give low values; activity change, % for hits at 50 µM; 360,000 compounds, 0.32% hits; AID 651550; in the data active = activity change below about -80%; inconclusive = mostly about -51% to -80%; note: % is set by controls: 0 for no effect and ±100 for the full control effect
#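 Neuro2A cells in DMEM with 0.5% FBS, overnight at 37 deg C, given compound at single 50 µM final, then IGF (6 nM final) for 20 min at 37 deg C. Lysed; phospho-Akt Ser473 by HTRF after 24 h, 665/615 ratio.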
# The depositor's hits bear a star; i = inactive; ? = inconclusive; / = no result shown; [ ] = remark or other dose. Only some compounds are listed: those with a hit (about 1.5% of all), similar ones and a draw of the others. Unless noted, calls come from the whole dose curve; as a rule, active = well fitted curve in the direction sought with a large enough effect; inconclusive = small, poorly fitted or top-dose-only effect, or another doubt; inactive = no such curve, though single readings can be large; an effect the other way counts as inactive or inconclusive.
SMILES,PINK1 modulator,BRCA1 expr act,TCR activator,pAkt inh
C=CCSc1n[nH]c(-c2cccs2)n1,-1%,36%,-2%,i
CC(=O)Nc1ccc(NC(=O)c2ccccc2Br)cc1,4%,12%,/,i
O=C(O)c1ccccc1C(=O)Nc1ccc(-c2csc(-c3ccccc3)n2)cc1,-2%,7.1µM*,-2%[46.1 µM],i
CCOC(=O)N1CCN(/[N+]([O-])=N/OCOC)CC1,0%,0%,/,/
Cc1c(C(=O)NC2CCCCCC2)sc2ncnc(NCC3CCCO3)c12 (centres undefined),3%,/,/,/
O=C(c1n[nH]c2c1CCCC2)N1CCC(n2c(C3CCCO3)nc3ccccc32)CC1 (centres undefined),-1%,/,/,/
Cc1[nH]nc(SCC(=O)N2CCCCCC2)c1[N+](=O)[O-],-1%,7.9µM*,0%,i
CCOC(=O)C(CC)n1cnc2c(oc3ccccc32)c1=O (centres undefined),-2%,17%,-2%,-113%*
O=C(CCN1CCC(c2ccccc2)C1)c1cccs1 (centres undefined),0%[38.3 µM],2%,0%,i
COCCn1c(C)cc(C(=O)CN2C(=O)NC3(CCCCCC3)C2=O)c1C,-1%,5.6µM*,3%,i
CCCCNC(=O)Cn1cnc2c(cnn2-c2ccc(C)c(C)c2)c1=O,-3%[38.3 µM],4%,/,-84%*
O=C(Nc1ccc2ncccc2c1)c1cc(Cl)ccc1Cl,-1%,7.9µM*,2%,i
COc1ccccc1CC(=O)NCc1csc(-c2cccs2)n1,2%,11µM*,-13%,i
CC(C)C(NS(C)(=O)=O)c1nnc2n1CCN(Cc1ccc3cccnc3c1)CC2 (centres undefined),1%,/,/,/
CC(C)C(NS(C)(=O)=O)c1nnc2n1CCN(Cc1cccc3ncccc13)CC2 (centres undefined),0%,/,/,/
COc1ccccc1C(=O)N[C@@H]1c2ccccc2C2(CCN(Cc3ccc(C)o3)CC2)[C@H]1O,1%,/,/,/
COc1cccc(CN2CCCC(c3nc(-c4ccncc4)ncc3-c3ccccc3C)C2)c1O (centres undefined),0%,/,/,/
O=C(NCCN1CCOCC1)c1noc2c1CCc1ccccc1-2,2%[38.3 µM],7.9µM*,-16%,/
COCCNc1oc(-c2ccc(Cl)cc2)nc1C#N,2%,5.6µM*,-12%,i
COC(=O)N/N=C\c1ccccc1OC/C=C/c1ccccc1,5%,11µM*,-4%,i
N/C(=N\OC(=O)c1ccc2c(c1)OCO2)c1cccnc1,-1%,10µM*,-12%,i
COc1ccc(NC(=O)Cn2c(=O)oc3cc(S(=O)(=O)N4CCCCC4C)ccc32)cc1 (centres undefined),1%,/,/,/
O=c1oc(CCCO)cc2ccc(C#Cc3ccsc3)cc12,1%,56%,-3%,i
Cc1ccsc1CN1CCc2nnc(CCNC(=O)c3ccc(F)cc3)n2CC1,1%,/,/,/
COc1cc(-c2c(OC)cccc2OC)cc2c1OCCN(Cc1cn[nH]c1-c1ccc(Cl)cc1)C2,0%,/,/,/
SMILES,PINK1 modulator,BRCA1 expr act,TCR activator,pAkt inh
Cc1ccc(-c2noc(COc3ccccc3C)n2)cc1,0%,?,0%,i
CCn1cnc2cc(NCc3cccs3)ccc21,2%,14µM*,4%,i
COc1cc(=O)n2c(c1C(=O)N(C)Cc1nonc1C)CCN(C(=O)c1cc(C)cc(C)c1)CC2,0%,/,/,/
COc1ccccc1CNC(=O)COC(=O)c1cccnc1SCC(=O)NCc1ccccc1OC,15%,68%,6%,i
O=C(CNC(=O)c1ccccc1F)Nc1ccc2c(c1)CCC2,1%,4µM*,-3%,i
CSCCC(NC(=O)c1ccco1)C(=O)NC1CCC(C)CC1 (centres undefined),0%,3.5µM*,9%,i
CCOC(=O)c1cc2cc(OC)ccc2[nH]1,0%,5.6µM*,-5%,i
O=C(Nc1ccccc1F)c1cnn2c1NC(=C1CC1)C=C2C(F)F,1%,2%,/,/
Nc1ccccc1SCc1csc(-c2ccc(Cl)cc2)n1,3%,34%,4%,i
O=C(OCC(=O)N1CCCC1)c1ccccc1O,-2%,20µM*,-8%,i
COc1ccc2nc(/N=C(\N)NC(=O)N3c4ccccc4Sc4ccccc43)nc(C)c2c1,11%,-10%,7%[46.1 µM],i
N/C(=N\OC(=O)Cc1ccccc1)c1ccccc1Cl,1%,14µM*,-4%,i
Cc1oc(-c2ccccc2NC(=O)C2CCCO2)nc1CNC(=O)c1[nH]c2c(C)ccc(C)c2c1C (centres undefined),1%,/,/,/
O=C(c1cccc([N+](=O)[O-])c1)n1nc(-c2ccccc2)nc1NCc1ccccc1,2%,10µM*,3%[46.1 µM],i
O=C(NC1CCCC1)C1CC(c2ccc(F)cc2)=NO1 (centres undefined),-4%[38.3 µM],10µM*,-2%,i
COc1ccccc1/C=N/Nc1nccnc1Cl,/,11µM*,0%,i
CCOC(=O)N1CCN(C(=O)CSCc2ccccc2)CC1,1%,11µM*,2%[46.1 µM],i
COc1cccc(CCNC(=O)c2cc(COc3ccc(C)c(C)c3)on2)c1OC,0%,5.6µM*,/,i
O=C(Cc1ccc(F)cc1)NO,0%,0%,/,/
C=CCn1c(-c2csc(-c3ccccc3)n2)n[nH]c1=S,-1%,16%,-1%,-106%*
COC(=O)c1ccc(-c2ccc(Cl)cc2)nc1C,6%,2µM*,-1%[46.1 µM],i
O=C(CSc1nnc2ccccn12)N1CCc2ccccc2C1,-1%,?,4%,i
Cn1c(SCc2ccccc2F)nc2cccnc21,2%[38.3 µM],6.3µM*,-3%,i
Cc1ccc(-c2noc(-c3ccno3)n2)cc1,-1%,8.9µM*,2%,i
Cc1ccc(Nc2cc(-n3nc(C)cc3C)ncn2)c(C)c1,6%,1%,-4%,i
SMILES,PINK1 modulator,BRCA1 expr act,TCR activator,pAkt inh
COCC(=O)n1nc(-c2ccc(Cl)cc2)nc1NCc1ccc(F)cc1,1%,-43%,2%,i
c1ccc(COc2ccc(-c3csnn3)cc2)cc1,0%,5.6µM*,-5%,i
Cc1nn(C)c(=O)n1-c1ccc(Oc2ccccc2)cc1,-2%,1%,-1%,i
COCc1cc(C)nc(SCC(=O)Nc2ccc(C)c(C)c2)c1C#N,3%,4µM*,1%,i
Cc1ncsc1CCC(=O)N1CCCC(c2nc(-c3ccncc3)ncc2-c2ccccc2)C1 (centres undefined),-1%,/,/,/
CC(NC(=O)c1cc(F)ccc1F)c1nnc2n1CCN(Cc1cccs1)CC2 (centres undefined),1%,/,/,/
Cc1cc(NC(=O)c2cc(C)on2)no1,29%[38.3 µM],19%,/,i
CCc1nnc(NC(=O)c2cccc(NC(=O)C(C)C)c2)s1,4%,11µM*,3%,i
COc1cc(OC)cc(C(=O)Nc2ccc3c(c2)OCCO3)c1,0%,13µM*,-2%,i
COc1ncccc1C(=O)N1CCOc2ccc(C(O)C(c3ccccc3)c3ccccc3)cc2C1 (centres undefined),0%,/,/,/
